Laboratory results: PubChem BioAssay (NCI)
Compounds without any hit were thinned out: in the full panel of roughly 79,000, 15% have a hit. Rule as the data show it: active = growth inhibition above about 70%; inactive = the rest. Where a SMILES comes first, the peptide text is derived from it. The star is where a group is joined. Cbz = O=C(OCc1ccccc1)*

Legend:
[1] = NCI Yeast Anticancer Drug Screen. Data for the rad50 strain (AID 155);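 also: 0% = growth of vehicle-only cultures of the same strain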; conditions: S. cerevisiae rad50 strain growth inhibition; at 50.0 µM; stronger effect = higher value
Outline: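 Cells are treated with compound, grown, and their growth is then scored against vehicle-only cultures of the same repair-deficient yeast strain.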

[2] = NCI Yeast Anticancer Drug Screen. Data for the mec2-1 strain (AID 157); conditions: S. cerevisiae mec2-1 strain, at 50.0 µM, stronger effect = higher value
Outline: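 Strain: mec2-1 (DNA repair/cell cycle alteration). Compound exposure, then growth measured; inhibition expressed relative to vehicle.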

[3] = NCI Yeast Anticancer Drug Screen. Data for the sgs1 mgt1 strain (AID 161);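 also: 0% = growth of cultures given vehicle only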; conditions: S. cerevisiae sgs1 mgt1 strain, at 50.0 µM, stronger effect = higher value
Outline: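 Read-out: growth inhibition vs vehicle controls. Cells: mutant yeast strain deficient in DNA damage repair.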

[4] = NCI Yeast Anticancer Drug Screen. Data for the cln2 rad14 strain (AID 165);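 also: 0% = growth equal to vehicle treated cultures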; conditions: S. cerevisiae cln2 rad14 strain, at 50.0 µM, stronger effect = higher value
Outline: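 Compounds are applied to the cln2 rad14 yeast strain, and growth is then compared with that of vehicle-treated cultures to give inhibition.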

[5] = NCI Yeast Anticancer Drug Screen. Data for the bub3 strain (AID 167); conditions: S. cerevisiae bub3 mutant strain, at 50.0 µM, stronger effect = higher value
Outline: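 Part of a panel of yeast mutants defective in DNA damage repair or cell cycle regulation. Each strain is grown with compound, and inhibition is calculated relative to solvent-treated cultures.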

[6] = NCI Yeast Anticancer Drug Screen. Data for the mlh1 rad18 strain (AID 175); conditions: S. cerevisiae mlh1 rad18 strain growth inhibition; at 50.0 µM; stronger effect = higher value
Outline: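 Read-out is yeast growth inhibition, calculated against vehicle-only controls. The compound was applied to a strain engineered with DNA damage repair alterations.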

Measured: growth inhibition

N#CC1CCCCCCCCCCC(=O)N(CCCl)C1=O (stereo not given)
inactive: [1] -4.25% | [2] -0.45% | [3] 13.2% | [4] 6.2% | [5] -12.9% | [6] -7.05%

CCC(=O)C(=O)c1ccccc1
inactive: [1] -12.9% | [2] -6.5% | [3] -0.4% | [4] -2.35% | [5] -1.05% | [6] 3.2%

O=C(O)CCc1ccsc1
inactive: [1] -17.6% | [2] 4.55% | [3] -21.9% | [4] -28.4% | [5] -10.5% | [6] 4.45%

Fc1ccc(CC(F)F)cc1
inactive: [1] -2.55% | [2] -6.2% | [3] 14.4% | [4] 4.6% | [5] -23.6% | [6] 3.25%

O=C(C1OC1c1ccccc1)C1OC1c1ccccc1 (stereo not given)
inactive: [1] -6.05% | [2] 10.2% | [3] 9.55% | [4] -12.4% | [5] 62.1% | [6] 37%

COC(=O)CC(c1ccc2c(c1)OCO2)N1CCCCC1 (stereo not given)
inactive: [1] 7.35% | [2] -12.9% | [3] -11.7% | [4] -22.9% | [5] -1% | [6] 11.2%

NC(=O)C1CCCCC1C(=O)O (stereo not given)
inactive: [1] 1.5% | [2] 5% | [3] 6.65% | [4] -10.7% | [5] 4.6% | [6] 14.8%

CC(=O)O[C@H]1C[C@H]2CC[C@@]1(C)C2(C)C
inactive: [1] 0.85% | [2] -4.45% | [3] -5.55% | [4] -24.8% | [5] -1.1% | [6] 7.95%

COC(=O)c1ccccc1CC1Cc2ccc3c(c2C1)CCC3 (stereo not given)
inactive: [1] -0.8% | [2] 5.45% | [3] -1.65% | [4] -31.6% | [5] 2.55% | [6] 13.7%

c1ccc(-c2ccc(N=NN3CCCC3)cc2)cc1
inactive: [1] 0.75% | [2] -5.6% | [3] 14.3% | [4] 6.4% | [5] -6.15% | [6] 8.1%

CCOC(=O)CCC(NC(=O)C(CCC(=O)O)NC(=O)OCc1ccccc1)C(=O)OCC (stereo not drawn) (Cbz-Glu-Glu(OEt)-OEt; configuration not given here)
inactive: [1] 26.4% | [2] -6.25% | [3] -1.85% | [4] -13.4% | [5] 0.05% | [6] 0.05%

CN(C)c1c([O-])c(=[N+](C)C)c1=O
inactive: [1] -37.9% | [2] -14.2% | [3] -20.2% | [4] -10.6% | [5] -5.55% | [6] -45.9%

O=C1C(O)=C(c2ccccc2)C12CSC1(CS2)C(=O)C(O)=C1c1ccccc1 (stereo not given)
inactive: [1] 4.45% | [2] -1.55% | [3] -12.9% | [4] 5.4% | [5] 6.05% | [6] 17.3%

Cc1c2ccccc2nc(CS(=O)c2ccccc2)[n+]1[O-] (stereo not given)
inactive: [1] -8.8% | [2] 21.9% | [3] 20.1% | [4] -36.4% | [5] 16.8% | [6] 20.2%

CC(=O)Nc1ccc(/C=N/NC(N)=O)cc1
inactive: [1] 16.4% | [2] 11.6% | [3] 19.8% | [4] 8.55% | [5] -0.7% | [6] 9.35%

O=[N+]([O-])c1ccc2nc(/C=C(\O)c3ccccc3)c(/C=C(\O)c3ccc(Cl)cc3)nc2c1
inactive: [1] -10.1% | [2] -28.2% | [3] -52.5% | [4] -66.3% | [5] -62.1% | [6] -31.2%

Oc1ccc(Br)cc1C(=S)N1CCOCC1
inactive: [1] 9.3% | [2] 18.4% | [3] 4.45% | [4] 3.6% | [5] -10.1% | [6] 37.2%

CC1CC(N2CSC(=S)N(C3CC(C)CC(C)(C)C3)C2)CC(C)(C)C1 (stereo not given)
inactive: [1] -17.2% | [2] -16.2% | [3] -4.55% | [4] 9.5% | [5] 3.9% | [6] -0.4%

C/C(C=C(C#N)C#N)=C\c1ccc(F)cc1
inactive: [1] 14.9% | [2] 28.1% | [3] -2.1% | [4] 30.9% | [5] -7.3% | [6] 21.4%

Cc1c(CCCl)c(=O)n2c([nH]c3ccccc32)c1C#N
inactive: [1] 56.5% | [2] -56.5% | [3] 18.6% | [4] 5.2% | [5] -52.1% | [6] 62%
